From PubChem BioAssay (NCI)
The panel holds about 83,000 compounds, 20% with a hit somewhere; the sample as a whole holds those more often.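 Assay: single dose, 48 h. Readout: percent growth (0 = no net growth; negative = cell death). Active: <10.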 Activity calls are given as the source filed them.

Key:
Assay in all cases: NCI-60 one-dose screen, 48 h (100 = growth as untreated, 0 = no growth, -100 = all killed)
Conditions in all cases: 10 µM unless noted
[1] = tested on: HCT-15 colon
[2] = tested on: HT29 colon
[3] = tested on: SNB-75 CNS
[4] = tested on: SNB-19 CNS
[5] = tested on: U251 CNS
[6] = tested on: PC-3 prostate
[7] = tested on: SK-MEL-5 melanoma
[8] = tested on: UACC-62 melanoma
[9] = tested on: LOX IMVI melanoma
[10] = tested on: SK-MEL-28 melanoma

Measured: growth

CSc1nc2ncc([N+](=O)[O-])c(=O)n2[nH]1
inactive: [1] 105% | [2] 107% | [3] 93% | [4] 103% | [5] 102% | [6] 98.1% | [7] 103% | [8] 101% | [9] 101% | [10] 105%

O=C1/C(=C\c2ccc3nccnc3c2)SC(=S)N1CCc1ccc(O)cc1
inactive: [1] 78.3% | [2] 112% | [3] 66% | [4] 94% | [5] 99.3% | [6] 89.7% | [7] 98.7% | [8] 84.5% | [9] 79.4% | [10] 103%

Nc1[nH]n2cc(-c3ccccc3)nc2c1N=Nc1ccc(S(N)(=O)=O)cc1
inactive: [1] 22.8% | [2] 38.8% | [4] 60.4% | [5] 38.7% | [6] 32.4% | [7] 26.8% | [8] 31.3% | [9] 17.4% | [10] 45%
active: [3] 1.09%

CCCCNCCCCCNc1cc(OC)cc2cccnc12
inactive: [1] 88.2% | [2] 96% | [3] 74.1% | [4] 95.5% | [5] 91.8% | [6] 77.8% | [7] 94.3% | [8] 83.2% | [9] 105% | [10] 98.8%

Cc1ccccc1/C=C/C(=O)c1cccc(OCCCCOc2cccc(C(=O)/C=C/c3ccccc3C)c2)c1
inactive: [1] 84.6% | [2] 86.8% | [3] 90.9% | [4] 93.5% | [5] 93% | [6] 100% | [7] 101% | [8] 74.8% | [9] 95.9% | [10] 95.2%

CC(=O)c1c(C)nc2ccccc2c1/C=C/c1ccc(F)cc1
inactive: [1] 84.8% | [2] 90.7% | [3] 82.4% | [4] 93% | [5] 86.7% | [6] 79.1% | [7] 69.5% | [8] 74.9% | [9] 81.4% | [10] 114%

COc1cc(-c2csc(NC(=O)c3ccc(N4CCOCC4)c(C(F)(F)F)c3)n2)cc(OC)c1OC
active: [7] -6.45% | [8] -6.31%
inactive: [1] 11% | [2] 43.2% | [3] 57.2% | [4] 62.6% | [5] 47.3% | [6] 11% | [9] 23.1% | [10] 36.6%

C[C@@H](CO)[C@@H]1CCC=C2CC[C@]3(C)[C@H](CC[C@@H]4[C@@]5(C)CCCNC(C)(C)[C@@H]5CC[C@]43C)[C@H]21
active: [1] -5.42% | [2] 1.93% | [9] -52.2%
inactive: [3] 92.3% | [4] 88.4% | [5] 18.8% | [6] 47.1% | [7] 72.2% | [8] 80.3% | [10] 70.5%

CC(C)c1ccc(C(=O)Nc2nc3ccc(O)c(CN(C)C)c3s2)cc1
inactive: [1] 20% | [2] 23.8% | [3] 107% | [4] 97.9% | [5] 69.1% | [6] 83% | [7] 74.4% | [8] 66% | [9] 28.1% | [10] 96.1%

NS(=O)(=O)c1ccc(N=Nc2c(O)n(Cc3ccccc3)c3ccc(Cl)cc23)cc1
inactive: [1] 88.8% | [2] 94.6% | [4] 40.8% | [5] 81.7% | [6] 83.8% | [7] 80.5% | [8] 66.6% | [9] 97.6% | [10] 93.2%
active: [3] -9.32%

Cn1c(I)c(C#CCO[Si](C)(C)C(C)(C)C)c(=O)[nH]c1=O
inactive: [1] 91% | [2] 113% | [3] 99.9% | [4] 104% | [5] 109% | [6] 96.5% | [7] 103% | [8] 101% | [9] 99.9% | [10] 30.7%

COc1ccc2c(c1)N(CCO)C1=C(C(=O)OC1)C2c1cccc(F)c1 (stereo not given)
active: [1] 7.3% | [2] 3.98%
inactive: [3] 35.7% | [4] 27.8% | [5] 16.9% | [6] 25.6% | [7] 12.3% | [8] 40% | [9] 27.5% | [10] 47.9%

N#C/C(=C\c1c(-c2ccccc2)[nH]c2ccccc12)C(N)=O
inactive: [1] 56.4% | [2] 67.4% | [3] 32.5% | [4] 89.6% | [5] 79.6% | [6] 69.8% | [7] 64.7% | [8] 58.9% | [9] 76.2% | [10] 97.6%

COC1/C=C/OC2(C)Oc3c(C)c(O)c4c(O)c(c(/C=N/Nc5ccc([N+](=O)[O-])cc5[N+](=O)[O-])c(O)c4c3C2=O)NC(=O)C(C)=C/C=C/C(C)C(O)C(C)C(O)C(C)C(OC(C)=O)C1C (stereo not given)
active: [2] -37.2% | [5] -31.9% | [8] -41.3% | [9] -56.9%
inactive: [1] 41.6% | [3] 67% | [4] 38.6% | [6] 34.2% | [7] 29.7% | [10] 37.3%

C#COc1cccc(Nc2c(C#N)cnc3ncc(NC(=O)CCl)cc23)c1
inactive: [1] 22.8% [6.25 µM] | [3] 54.2% [6.25 µM] | [4] 11% [6.25 µM] | [6] 19.6% [6.25 µM] | [7] 47.7% [6.25 µM] | [8] 37.5% [6.25 µM] | [10] 50.8% [6.25 µM]
active: [2] 3.12% [6.25 µM] | [5] -42.8% [6.25 µM] | [9] -2.95% [6.25 µM]

CCCC/C(CC)=N\NS(=O)(=O)c1ccc([N+](=O)[O-])cc1
inactive: [1] 107% | [2] 106% | [3] 90.4% | [4] 95.2% | [5] 88.6% | [6] 84.5% | [7] 98.2% | [8] 98.5% | [9] 94.2% | [10] 108%

CN(C)CCNC(=O)c1cc2c3cc(Cl)ccc3[nH]c2c2ncccc12
active: [2] 0.808% | [7] -38.8% | [8] -86.5% | [9] -77.5% | [10] -59.3%
inactive: [1] 14.2% | [3] 44.7% | [4] 40% | [5] 11.5% | [6] 22.4%

Cc1ccc(C2=Nc3c(N)ncnc3NC(c3cccc(Nc4ccnc5cc(C(F)(F)F)ccc45)c3)C2)cc1 (stereo not given)
inactive: [3] 21.7% | [4] 43.6% | [5] 31.1% | [6] 16.1% | [7] 12.1% | [8] 48.7% | [9] 26.7% | [10] 52.3%
active: [1] 6.14% | [2] 5.98%

Cc1cccc(/C=C2\CN(C(=O)OC(C)(C)C)C/C(=C\c3cccc(C)c3)C2=O)c1
inactive: [1] 76.2% | [2] 46.5% | [3] 74.7% | [4] 95.9% | [5] 63.6% | [6] 89% | [7] 101% | [8] 81.3% | [9] 47.1% | [10] 104%

c1cc2c(ccc3[nH]c(-c4ccc5[nH]ncc5c4)c4c(c32)CCCC4)n1
inactive: [1] 61.6% | [2] 51.7% | [3] 62.1% | [4] 44.5% | [5] 36.8% | [6] 28.4% | [7] 61.7% | [8] 54.6% | [9] 61.5% | [10] 67.3%

O=C(NCCNc1nccc(Nc2ccc(S(=O)(=O)Nc3ccccn3)cc2)n1)c1cccc([N+](=O)[O-])c1
inactive: [1] 105% | [2] 90.6% | [3] 93.5% | [4] 112% | [5] 97.6% | [6] 94.2% | [7] 103% | [8] 100% | [9] 101% | [10] 107%

CCC(C(=O)[C@@H](C)[C@@H](O)[C@H](C)[C@@H]1O[C@@H]([C@@H](CC)C(=O)ONC(=O)c2ccccc2)CC[C@@H]1C)[C@H]1O[C@]2(C=CC(=O)[C@]3(CC[C@@](C)([C@H]4CC[C@](O)(CC)[C@H](C)O4)O3)O2)[C@H](C)C[C@@H]1C (stereo not given in full)
inactive: [1] 13.7% | [2] 20.6% | [3] 27.6% | [4] 21.1% | [10] 20.6%
active: [5] -19% | [6] 8.93% | [7] -73.9% | [8] -24.5% | [9] 4.55%

C=C(C)[C@@H]1CCC[C@]2(COS(=O)(=O)c3ccc(C)cc3)CC[C@]3(C)[C@@H](CC[C@@H]4[C@@]5(C)CCCNC(C)(C)[C@@H]5CC[C@]43C)[C@@H]12
active: [1] -61.5% | [2] -50.8% | [5] -82.1% | [9] -86.5%
inactive: [3] 81.6% | [4] 39% | [6] 10.5% | [7] 92.1% | [8] 87.7% | [10] 68.3%

COc1ccc(-c2nc3c(ncc4ccc(=O)[nH]c43)s2)cc1
inactive: [1] 73.6% | [2] 81.1% | [3] 102% | [4] 105% | [5] 81.6% | [6] 83.4% | [7] 74.3% | [8] 88.1% | [9] 52% | [10] 87.6%

O=C(C[C@]1(O)C(=O)Nc2ccccc21)c1cccc(C(F)(F)F)c1
inactive: [1] 96.5% | [2] 96.1% | [3] 76.8% | [4] 95.9% | [5] 92.4% | [6] 81.4% | [7] 91.7% | [8] 78.3% | [9] 93.2% | [10] 91.6%

CCN1C(=S)N(c2ccccc2)C2C1NN=c1s/c(=C3\C(=O)N(C(C)C)c4ccccc43)c(=O)n12 (stereo not given)
inactive: [1] 93.3% | [2] 69.6% | [3] 61% | [4] 81.9% | [5] 64.6% | [6] 79.3% | [7] 92.1% | [8] 83.5% | [9] 47.5% | [10] 102%
